Test systems include NCI/ADR-RES ovarian; T-47D breast; BT-549 breast; MDA-MB-435 melanoma; SW-620 colon; MCF7 breast; HCT-116 colon; HCC-2998 colon; KM12 colon.
Common to all, as to assay: NCI-60 one-dose screen, 48 h (100 = growth as untreated, 0 = no growth, -100 = all killed)
Common to all, as to conditions: 10 µM unless noted

We go through 14 compounds from PubChem BioAssay (NCI).

Molecules are shown by their SMILES. The panel holds about 83,000 compounds, 20% with a hit somewhere; the sample as a whole holds those more often.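 Single-concentration screen, 48 h exposure, 96-well plates. Endpoint: percent growth. Below 10 = active.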 Values without a mark were called inactive. Active and inactive are the calls of the source.

In the case of `N/C(=N\N=C\c1ccc(-c2ccccc2)cc1)N[N+](=O)[O-]`, the growth was 19.4% with NCI/ADR-RES ovarian; 36.1% in the assay on T-47D breast; 52% in the assay on BT-549 breast; -27.4% (active) with MDA-MB-435 melanoma; 20.7% in the assay on SW-620 colon; 13.6% in the assay on MCF7 breast. Besides, the values for the growth in the assay on HCT-116 colon, with HCC-2998 colon and in the assay with KM12 colon were 28.7%, 60.9% and 32.1%, respectively.
As for `CC(=O)O[C@H](C[C@H](C(C)C)N(C)C(=O)[C@@H](NC(=O)[C@H]1CCCCN1C)C(C)(C)C)c1nc(C(=O)N[C@@H](Cc2ccccc2)C[C@H](C)C(=O)O)cs1`, the growth is 12.3% with NCI/ADR-RES ovarian; 45.6% in the assay on T-47D breast; -23.6% (active) with BT-549 breast; -47% (active) in the assay with MDA-MB-435 melanoma; 24.5% in the assay on SW-620 colon; 16.4% in the assay with MCF7 breast. Also, the growth was 0.775% (active) in the assay on HCT-116 colon, 8.37% (active) in the assay with HCC-2998 colon and 6.93% (active) with KM12 colon.
`COC(=O)[C@@H](C)C[C@H](Cc1ccccc1)NC(=O)c1nc([C@@H](C[C@H](C(C)C)N(C)C(=O)[C@@H](NC(=O)[C@H]2C[C@H](O)CCN2C)C(C)C)OC(C)=O)sc1C(C)C`: the growth with NCI/ADR-RES ovarian was 38.9%; in the assay with T-47D breast, 78.5%; in the assay with BT-549 breast, -30.8% (active); in the assay on MDA-MB-435 melanoma, -48.3% (active); in the assay with SW-620 colon it was 21.9%; with MCF7 breast, 18.7%. The figures for the growth in the assay on HCT-116 colon, in the assay on HCC-2998 colon and with KM12 colon were 2.56% (active), 14.1% and 0.729% (active), respectively.
Turning to `CCOC(=O)c1c(C)n(Cc2ccccc2)c2cc(CN(C)C)c(O)cc12`, the growth in the assay with NCI/ADR-RES ovarian was 63.5%; in the assay with T-47D breast, 61.1%; with BT-549 breast it was 64.7%; with MDA-MB-435 melanoma it was 80.3%; in the assay with SW-620 colon it was 63%; with MCF7 breast it was 55.3%. Also, the growth with HCT-116 colon was 51.7%; in the assay with HCC-2998 colon, 55.4%; in the assay on KM12 colon it was 76.5%.
Take `Cc1cnc(/C=C/C(=O)O)cc1-c1cc2c(cc1C)C(C)(C)CCC2(C)C`: the growth in the assay with NCI/ADR-RES ovarian was 78.7%; with T-47D breast, 80.3%; in the assay with BT-549 breast, 69%; in the assay on MDA-MB-435 melanoma it was 83.8%; in the assay on SW-620 colon it was 86.6%; in the assay on MCF7 breast it was 21.8%. Besides, the growth in the assay on HCT-116 colon is 57.2%; with HCC-2998 colon, 85.3%; with KM12 colon, 57.3%.
For the compound `CCCCCCCCCCCCNC(c1ccccc1)C(O)c1ccccc1` (stereo unspecified), the growth in the assay with NCI/ADR-RES ovarian was 68.8%; in the assay on T-47D breast, 70.4%; in the assay with BT-549 breast it was 103%; with MDA-MB-435 melanoma it was 91.4%; with SW-620 colon, 48.1%; in the assay on MCF7 breast, 63.7%. In addition, the results for the growth in the assay on HCT-116 colon, in the assay on HCC-2998 colon and in the assay on KM12 colon were 12.2%, 43.1% and 74.9%, respectively.
Take `CCc1ccccc1[C@@H]1C[C@]2(C)CCO[C@@H]2OO1`: the growth in the assay with NCI/ADR-RES ovarian is 105%; in the assay with T-47D breast, 101%; in the assay with BT-549 breast, 111%; in the assay on MDA-MB-435 melanoma, 109%; in the assay with SW-620 colon it was 102%; with MCF7 breast, 95.7%. The growth with HCT-116 colon was 96.3%; in the assay on HCC-2998 colon, 93.7%; with KM12 colon it was 101%.
As for `COc1cc2ncnc(Nc3ccc(F)c(Cl)c3)c2cc1OCC(=O)N1CCN(C)CC1`, the growth is 86.7% with NCI/ADR-RES ovarian; 70% in the assay on T-47D breast; 89.6% with BT-549 breast; 102% in the assay on MDA-MB-435 melanoma; 105% in the assay with SW-620 colon; 80.4% in the assay with MCF7 breast. For the same compound, the growth in the assay on HCT-116 colon was 91.3%; in the assay on HCC-2998 colon, 102%; with KM12 colon it was 96.4%.
In the case of `O=C(CC1(O)C(=O)Nc2ccccc21)c1ccc(C(=O)NCC2CCC3(CC2)OOC2(CCCCC2)OO3)cc1` (stereo unspecified), the growth in the assay with NCI/ADR-RES ovarian was 86.9%; with T-47D breast, 31.8%; in the assay on BT-549 breast, 80.1%; in the assay on MDA-MB-435 melanoma, 81.6%; in the assay on SW-620 colon, 86.4%; in the assay on MCF7 breast it was 62.9%. The figures for the growth with HCT-116 colon, in the assay with HCC-2998 colon and in the assay on KM12 colon were 65.9%, 106% and 77.4%, respectively.
Take `COC(=O)[C@@H](C)C[C@H](Cc1ccccc1)NC(=O)c1csc([C@@H](C[C@H](C(C)C)N(C)C(=O)[C@@H](NC(=O)[C@H]2CCCCN2C)C2CC2)OC(C)=O)n1`: the growth in the assay with NCI/ADR-RES ovarian was 8.28% (active); in the assay on T-47D breast, 73%; with BT-549 breast it was -30.6% (active); in the assay on MDA-MB-435 melanoma it was -12.1% (active); in the assay with SW-620 colon, 48.4%; in the assay on MCF7 breast, 16.3%. Further, the growth in the assay on HCT-116 colon was 7.53% (active); with HCC-2998 colon, 15.9%; with KM12 colon, 5.07% (active).
Regarding `CC[C@H](C)[C@H](NC(=O)C12CC(NC(C)=O)(C1)C2)C(=O)N(C)[C@H](C[C@@H](OC(C)=O)c1nc(C(=O)N[C@@H](Cc2ccccc2)C[C@H](C)C(=O)OC)cs1)C(C)C`, the growth in the assay on NCI/ADR-RES ovarian is 80.5%; in the assay with T-47D breast, 50.1%; in the assay on BT-549 breast, 4.76% (active); in the assay with MDA-MB-435 melanoma, -59% (active); in the assay on SW-620 colon it was 23.7%; in the assay with MCF7 breast, 15.7%. For the same compound, the growth in the assay with HCT-116 colon was 3.73% (active); in the assay on HCC-2998 colon, 24.8%; with KM12 colon it was 12.5%.
As to `CCCCCCCCCCCCCCCCCC1OC[C@H](COC(=O)O[C@@H](C(=O)O[C@H]2C[C@@]3(O)[C@@H](OC(=O)c4ccccc4)[C@@H]4[C@]5(OC(C)=O)CO[C@@H]5C[C@H](O)[C@@]4(C)C(=O)[C@H](OC(C)=O)C(=C2C)C3(C)C)[C@@H](NC(=O)c2ccccc2)c2ccccc2)O1` (stereo partly specified), the growth was 103% in the assay on NCI/ADR-RES ovarian; 50.4% in the assay with T-47D breast; 53.8% in the assay on BT-549 breast; -29.7% (active) with MDA-MB-435 melanoma; 46.9% in the assay with SW-620 colon; 25.9% in the assay on MCF7 breast. For the same compound, the figures for the growth in the assay on HCT-116 colon, in the assay with HCC-2998 colon and with KM12 colon were 17.8%, 54.1% and 26.4%, respectively.
As to `CN1CCC(c2c[nH]c3ccccc23)C1` (stereo unspecified), the growth in the assay with NCI/ADR-RES ovarian is 94.5%; in the assay with T-47D breast, 97%; in the assay on BT-549 breast, 110%; in the assay with MDA-MB-435 melanoma, 97.9%; with SW-620 colon, 104%; in the assay with MCF7 breast, 94.8%. The growth with HCT-116 colon is 94.2%; with HCC-2998 colon, 94.1%; with KM12 colon, 107%.
In the case of `CCOP(=O)(NC[C@H]1O[C@](O)(CO)[C@@H](O)[C@@H]1O)OCC`, the growth in the assay on NCI/ADR-RES ovarian was 100%; in the assay with T-47D breast it was 98.1%; with BT-549 breast it was 87.1%; with MDA-MB-435 melanoma it was 106%; in the assay on SW-620 colon, 104%; in the assay on MCF7 breast it was 95.1%. The results for the growth with HCT-116 colon, with HCC-2998 colon and in the assay on KM12 colon were 95.6%, 103% and 99.3%, respectively.
